PriA SSB inh: blocks PriA binding to SSB C-terminal tail; AlphaScreen SSBct-PriA binding, biotinylated peptide; inhibition, % at 33 µM; hit rate 0.6% among 430,000; AID 1272365; in the data active = inhibition mostly above about 37%, no sharp cut-off; inactive = mostly below about 20%;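 note: plate controls were negative control peptide for no effect and reference peptide for full effect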
Mtb UGM inh: inhibitors of M. tuberculosis UDP-galactopyranose mutase. P9WIQ1. purified UGM, fluorescence polarization probe displacement. inhibition, % at 10 µM. hit rate 0.06% among 320,000. AID 504406; in the data active = inhibition above about 10%, passing the limit was not always enough; inconclusive = no clear call, values can overlap the other calls
Mtb bLac sens: beta-lactam sensitization of Mtb H37Rv | M. tuberculosis H37Rv growth with meropenem, percent inhibition | inhibition, % at 25 µM | hit rate 0.27% among 330,000; call rule not given here;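 note: growth measured after seven days incubation then overnight dye step; 0% = bacteria only wells and 100% = bacteria with antibiotic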
FBA Mtb inh: inhibitors of M. tuberculosis fructose-bisphosphate aldolase; P9WQA3; purified M. tuberculosis FBA, fluorescence read-out; inhibition, % at 1 µM; hit rate 2.3% among 360,000; AID 588726;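 note: 0% = vehicle and 100% = reference inhibitor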
Rv3671c protease: inhibits the M. tuberculosis serine protease Rv3671c. P9WHR9. inhibition, % at 5.96 µM. hit rate 0.048% among 320,000. AID 2606; in the data active = inhibition above about 38%;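 note: extracellular domain of Rv3671c used as enzyme; 0% = enzyme with DMSO and 100% = no enzyme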
Target sequence (P9WHR9 whole entry, looked up, the tested form may be a part): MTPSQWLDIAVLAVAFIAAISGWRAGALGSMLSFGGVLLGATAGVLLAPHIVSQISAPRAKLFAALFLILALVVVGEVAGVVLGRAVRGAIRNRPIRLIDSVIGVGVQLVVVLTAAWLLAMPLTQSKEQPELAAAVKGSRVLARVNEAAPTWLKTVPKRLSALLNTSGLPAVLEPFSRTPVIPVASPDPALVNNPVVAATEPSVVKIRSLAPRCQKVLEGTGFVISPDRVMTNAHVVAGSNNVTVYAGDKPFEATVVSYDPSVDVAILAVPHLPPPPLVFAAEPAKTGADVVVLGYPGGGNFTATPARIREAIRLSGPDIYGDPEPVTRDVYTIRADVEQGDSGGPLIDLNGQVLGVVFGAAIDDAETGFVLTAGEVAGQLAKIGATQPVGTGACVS
GDH-TPI counter-1: GDH-TPI coupled enzyme inhibition counter-screen. GDH-TPI coupled enzyme counterscreen, NADH absorbance. inhibition, % at 4.8 µM. hit rate 1.2% among 360,000. AID 588335; in the data active = inhibition above about 30%;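 note: 0% = DMSO wells and 100% = wells lacking the enzyme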
Mtb FBA confirm: Mtb FBA inhibition, confirmed; shares compounds with FBA Mtb inh; purified M. tuberculosis FBA, fluorescence read-out; inhibition, % at 1 µM; hit rate 78% among 5,600;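 note: 0% = vehicle wells and 100% = reference inhibitor wells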
GDH-TPI counter-2: inhibits GDH-TPI coupling enzymes, flagging Mtb FBA hits | inhibition, % at 1 µM | hit rate 81% among 5,600 | GDH-TPI coupled enzyme counterscreen, fluorescence | shares compounds with FBA Mtb inh; in the data active = inhibition above about 10%
GDH-TPI DR: inhibits GDH-TPI coupling enzymes in dose response. shares compounds with FBA Mtb inh. GDH-TPI coupled enzyme assay, fluorescence, artifact counterscreen. IC50, µM. hit rate 79% among 170; call rule not given here
Active calls of the source: *; ? = inconclusive; nt = not tested or not shown; + = active, no number. Rows were chosen to be rich in hits. Some 3.2% of all compounds tested hit in one or more screens of this group. Cut-off read from the data, not from the text of the source, unless noted: active = inhibition above about 27%; inactive = the rest.

SMILES	PriA SSB inh	Mtb UGM inh	Mtb bLac sens	FBA Mtb inh	Rv3671c protease	GDH-TPI counter-1	Mtb FBA confirm	GDH-TPI counter-2	others
Cc1ccccc1-c1noc(C[C@H]2CCCN(C(=O)CSC3CCCC3)C2)n1	-11	nt	nt	nt	nt	nt	nt	nt
O=C(COc1ccc2c3c(c(=O)oc2c1)CCC3)NCCCN1CCCC1=O	-17	-3	0	17	-1	16	nt	nt
CCCCC1OC23CCCCC2C(C#N)(C#N)C1(C#N)C(=N)O3 (stereo not drawn)	-7	6	3	45*	4	-15	64*	51*
COC(=O)c1sccc1NC(=O)CN(C)NS(=O)(=O)c1ccc(Cl)cc1	-11	1	-2	1	-10	13	nt	nt
CCCCNc1nc2sc3c(c2c(=O)n1-c1cccc(Cl)c1)CCN(C)C3	-5	1	19	52*	0	21	190*	140*
NC(=O)NCc1ccco1	-5	nt	nt	nt	nt	nt	nt	nt
Cc1ccc(/C=C/c2nc(C#N)c(N3CCN(C(=O)c4ccccc4F)CC3)o2)cc1	-2	nt	nt	nt	nt	nt	nt	nt
O=C1/C(=C/c2ccncc2)Oc2c1ccc1c2CN(CCc2cccs2)CO1	-15	nt	nt	nt	nt	nt	nt	nt
COc1ccc(-c2nc(C#N)c(NCc3ccccc3Cl)o2)cc1OC	-6	0	4	57*	5	23	114*	81*
O=C(O)CN(c1ccccn1)S(=O)(=O)c1ccc(Cl)cc1	9	-3	-7	35*	-1	11	39*	36*
Cc1cc(C(=O)Nc2ccccc2C(F)(F)F)c(C)o1	9	nt	nt	nt	nt	nt	nt	nt
COc1ccc(N2CCN(CCNC(=O)c3cc(Cl)ccc3Cl)CC2)cc1	-15	nt	nt	nt	nt	nt	nt	nt
Cc1cc(-c2ccccc2)c2nncn2n1	-3	0	-4	45*	-5	-3	+	+
COc1ccc2sc(Nc3ccccc3Cl)nc2c1	1	nt	nt	nt	nt	nt	nt	nt
O=C(Nc1cccc(C(F)(F)F)c1)c1cc2cc([N+](=O)[O-])ccc2o1	5	nt	nt	nt	nt	nt	nt	nt
CC(=O)Nc1cc(C(F)(F)F)ccc1N1CCOCC1	-6	-1	-2	0	0	7	nt	nt
O=C(c1cc(COc2cccc3cnccc23)on1)N1CCCC(CCCO)C1 (stereo not drawn)	-26	1	-13	30*	-3	4	192*	132*
CCOC(=O)C1=C(COC(=O)/C=C/c2ccc(SC)cc2)NC(=O)NC1C (stereo not drawn)	-6	0	-6	40*	-8	19	35*	23*
Cc1ccc2nc(C)c(C(=O)NN=Cc3ccc(C(=O)O)cc3)cc2c1	-7	nt	nt	nt	nt	nt	nt	nt
COc1ccc(-c2cc(C(=O)N(C)CC(=O)Nc3cccc(F)c3)c3ccccc3n2)cc1	-1	-1	-2	54*	-15	7	115*	83*
CCCCNC(=S)NN=Cc1cccc(OCC)c1O	0	nt	nt	nt	nt	nt	nt	nt
CCC(C)C(=O)Nc1nnc(-c2cccs2)s1 (stereo not drawn)	-5	3	-2	32*	3	10	51*	47*
Cc1cc(C(=O)NCc2ccccc2)c(=O)[nH]c1C	-5	2	3	56*	-10	4	103*	74*
CC(C)OC(=O)c1cc(C(=O)c2cc(Cl)ccc2O)coc1=N	-8	5	5	2	2	10	nt	nt
CCC(=O)NC(c1cccs1)c1cc(Cl)c2ccccc2c1O (stereo not drawn)	-2	5	-5	39*	-9	-4	116*	80*
SMILES	PriA SSB inh	Mtb UGM inh	Mtb bLac sens	FBA Mtb inh	Rv3671c protease	GDH-TPI counter-1	Mtb FBA confirm	GDH-TPI counter-2	others
CCOc1ccc2ccccc2c1C(=O)NC[C@@H](c1ccc(F)cc1)N(C)C	-8	nt	nt	nt	nt	nt	nt	nt
Cc1ccc2oc(-c3ccc(NC(=O)c4cccnc4)cc3)nc2c1	4	-1	60	-6	-25	25	nt	nt
CSc1ccc(CNc2nc3ccccc3n3cnnc23)cc1	-19	3	-7	2	4	1	nt	nt
Nc1c(S(=O)(=O)c2cccc(Cl)c2)c2nc3ccccc3nc2n1CCN1CCOCC1	-13	-1	3	8	2	13	nt	nt
CC1(C)COc2cc(NS(=O)(=O)c3ccc(F)cc3F)ccc2NC1=O	-3	nt	nt	nt	nt	nt	nt	nt
Cc1cc(N=Cc2c(O)n(-c3ccc4c(c3)OCO4)c(=O)c3ccccc23)ccn1	12	5	-5	38*	-5	6	+	+
CCC1(c2ccc(F)cc2)NC(=O)N(CC(=O)N2CC(=O)Nc3ccccc32)C1=O (stereo not drawn)	-14	-1	-8	29*	3	6	163*	116*
Cc1cc(/C=C(/C#N)c2nc3ccccc3[nH]2)c(C)n1-c1cc(C(=O)O)cc(C(=O)O)c1	-7	nt	nt	7	nt	9	nt	nt
CCOc1ccc(/C=C2\NC(=S)NC2=O)cc1	7	0	-3	2	-13	23	nt	nt
CCc1ccc(/C=C2\Oc3cc(OS(C)(=O)=O)ccc3C2=O)cc1	20	-2	9	4	-8	5	nt	nt
COc1cc2c(cc1NC(=S)Nc1cccc3ccccc13)oc1ccccc12	33	1	86	105*	-4	23	+	187*
C[C@H](O)[C@@H]1C(=O)N2CCc3c([nH]c4ccccc34)[C@@H]2C[C@@H]1N(C)C(=O)c1ccco1	nt	nt	nt	67*	nt	nt	144*	132*
Cc1ccn2c(c1)nc(=O)c1cc(S(=O)(=O)N3CCOCC3)ccc12	-7	0	4	79*	3	10	153*	109*
CCOC(=O)c1[nH]c2cc3c(cc2c1NC(=O)CN1CCC2(CC1)OCCO2)OCO3	-6	-3	-2	106*	2	28	6	8
Clc1cccc(-c2nc(-c3ccccn3)no2)c1	-18	-2	32	4	-2	2	nt	nt
O=C(c1cc(-c2ccco2)nc2ccccc12)N1CCCC(C(F)(F)F)C1 (stereo not drawn)	3	-2	-7	102*	10	2	+	+
Cc1ccc(-c2cc(C(F)(F)F)c(C#N)c(SCCC#N)n2)o1	9	3	-1	31*	-4	6	159*	153*
Cn1nc(C2CC2)cc1N1CCN(C(=O)NCc2cccs2)CC1	1	nt	nt	nt	nt	nt	nt	nt
Cn1c(/C=N/n2cnnc2)nc2ccccc21	nt	1	10	45*	4	37*	14	-3
N#Cc1cnn2c3c(cnc12)C(=O)N1CCc2ccccc2C1C3 (stereo not drawn)	-1	0	-2	27*	7	-6	87*	64*
